From PubChem BioAssay (NCI) come the findings set out here.

A short description of assay [1]: NCI Yeast Anticancer Drug Screen. Data for the rad50 strain (AID 155).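 Further: 0% = growth of vehicle-only cultures of the same strain.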 Conditions: S. cerevisiae rad50 strain growth inhibition, active compounds read high. Put shortly:
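Inhibition values express reduced yeast growth in compound-treated cultures relative to vehicle-treated controls.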

A short description of assay [2]: NCI Yeast Anticancer Drug Screen. Data for the mec2-1 strain (AID 157). As to conditions: S. cerevisiae mec2-1 strain, active compounds read high. Summed up: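 Yeast mec2-1 mutant treated with compound. Readout: growth inhibition vs vehicle controls.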
The nature of assay [3]: NCI Yeast Anticancer Drug Screen. Data for the sgs1 mgt1 strain (AID 161).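 Further: 0% = growth of cultures given vehicle only.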 As to conditions: S. cerevisiae sgs1 mgt1 strain, active compounds read high. Summed up: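 Genetically altered yeast, compound exposure, growth inhibition relative to vehicle.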
A short description of assay [4]: NCI Yeast Anticancer Drug Screen. Data for the cln2 rad14 strain (AID 165).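 Further: 0% = growth equal to vehicle treated cultures.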 Conditions: S. cerevisiae cln2 rad14 strain, active compounds read high. Put shortly:
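cln2 rad14 yeast strain; compound exposure; growth inhibition read vs vehicle controls.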

Assay [5] in a line: NCI Yeast Anticancer Drug Screen. Data for the bub3 strain (AID 167). As to conditions: S. cerevisiae bub3 mutant strain, active compounds read high. Summed up:
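Steps: expose the mutant yeast strain to compound; grow alongside vehicle-treated cultures; measure growth; express inhibition against the vehicle cultures.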

A short description of assay [6]: NCI Yeast Anticancer Drug Screen. Data for the mlh1 rad18 strain (AID 175). Conditions: S. cerevisiae mlh1 rad18 strain growth inhibition, active compounds read high. Put shortly:
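Yeast w/ defined DNA-repair lesions; compound exposure; growth vs vehicle controls → % inhibition.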

Where [7] appears, read: at 5.0 µM (retest, dose inferred, filed as 0.5).
[8] abbreviates: at 50.0 µM (retest, dose inferred, filed as 5.0).

About 79,000 compounds went through this panel and 15% of them were active in at least one assay; those are over-represented in the sample as a whole. A number with no mark means an inactive call. The source made the active and inactive calls. No stated cut-off is given here; in the data, active means growth inhibition above about 70%; inactive means the rest.

For `COc1ccc(C2=CC(=O)C=CC2=O)cc1`, the growth inhibition was 19% in assay [1] (setting [7]); 91% (active) in assay [1] (setting [8]); 99% (active) in assay [1] (at 50.0 µM); 3% in assay [2] (setting [7]); 97% (active) in assay [2] (setting [8]); 99.5% (active) in assay [2] (at 50.0 µM). The growth inhibition was 14% in assay [3] (setting [7]); 90% (active) in assay [3] (setting [8]); 98.7% (active) in assay [3] (at 50.0 µM); -5% in assay [4] (setting [7]); 70% (active) in assay [4] (setting [8]); 82.2% (active) in assay [4] (at 50.0 µM). The growth inhibition in assay [5] (setting [7]) was 28%; in assay [5] (setting [8]), 99% (active); in assay [5] (at 50.0 µM), 99.5% (active); in assay [6] (setting [7]), 18%; in assay [6] (setting [8]), 89% (active); in assay [6] (at 50.0 µM), 99.2% (active).

Turning to `O=c1oc(-c2ccccc2)nc2ccccc12`, the growth inhibition is 4% in assay [1] (setting [7]); 41% in assay [1] (setting [8]); 76.5% (active) in assay [1] (at 50.0 µM); 4% in assay [2] (setting [7]); 17% in assay [2] (setting [8]); 31.2% in assay [2] (at 50.0 µM). Besides, the growth inhibition in assay [3] (setting [7]) was 0%; in assay [3] (setting [8]), 9%; in assay [3] (at 50.0 µM) it was 58.9%; in assay [4] (setting [7]) it was 4%; in assay [4] (setting [8]), 4%; in assay [4] (at 50.0 µM), 27.5%. For the same compound, the growth inhibition in assay [5] (setting [7]) is 0%; in assay [5] (setting [8]) it was 11%; in assay [5] (at 50.0 µM) it was 38.9%; in assay [6] (setting [7]) it was -4%; in assay [6] (setting [8]), 20%; in assay [6] (at 50.0 µM) it was 42.8%.

With `O=C(NCCc1c(-c2ccccc2)[nH]c2ccccc12)C(F)(F)C(F)(F)F`, the growth inhibition was 21% in assay [1] (setting [7]); 21% in assay [1] (setting [8]); 86.5% (active) in assay [1] (at 50.0 µM); 1% in assay [2] (setting [7]); 1% in assay [2] (setting [8]); 91% (active) in assay [2] (at 50.0 µM). For the same compound, the growth inhibition in assay [3] (setting [7]) was 33%; in assay [3] (setting [8]) it was 33%; in assay [3] (at 50.0 µM), 84.8% (active); in assay [4] (setting [7]), 4%; in assay [4] (setting [8]), 4%; in assay [4] (at 50.0 µM) it was 81.6% (active). Also, the growth inhibition in assay [5] (setting [7]) is 5%; in assay [5] (setting [8]), 5%; in assay [5] (at 50.0 µM), 79% (active); in assay [6] (setting [7]), 23%; in assay [6] (setting [8]), 23%; in assay [6] (at 50.0 µM), 30.1%.

Consider `COC(=O)n1c(C[P+](c2ccccc2)(c2ccccc2)c2ccccc2)cc2ccccc21`, for which the growth inhibition in assay [1] (setting [7]) is 89% (active); in assay [1] (setting [8]), 100% (active); in assay [1] (at 50.0 µM), 99.2% (active); in assay [2] (setting [7]) it was 90% (active); in assay [2] (setting [8]), 100% (active); in assay [2] (at 50.0 µM) it was 99.6% (active). Further, the growth inhibition in assay [3] (setting [7]) was 79% (active); in assay [3] (setting [8]), 99% (active); in assay [3] (at 50.0 µM), 99.5% (active); in assay [4] (setting [7]), 91% (active); in assay [4] (setting [8]), 99% (active); in assay [4] (at 50.0 µM), 98.1% (active). Further, the growth inhibition was 95% (active) in assay [5] (setting [7]); 100% (active) in assay [5] (setting [8]); 99.4% (active) in assay [5] (at 50.0 µM); 90% (active) in assay [6] (setting [7]); 99% (active) in assay [6] (setting [8]); 99% (active) in assay [6] (at 50.0 µM).

For `O=Cc1cc([N+](=O)[O-])ccc1O`, the growth inhibition in assay [1] (setting [7]) is 95% (active); in assay [1] (setting [8]), 99% (active); in assay [1] (at 50.0 µM) it was 93.8% (active); in assay [2] (setting [7]), 98% (active); in assay [2] (setting [8]), 99% (active); in assay [2] (at 50.0 µM), 96.7% (active). Also, the growth inhibition in assay [3] (setting [7]) is 86% (active); in assay [3] (setting [8]) it was 99% (active); in assay [3] (at 50.0 µM) it was 98.5% (active); in assay [4] (setting [7]), 96% (active); in assay [4] (setting [8]), 99% (active); in assay [4] (at 50.0 µM) it was 74.2% (active). For the same compound, the growth inhibition is 97% (active) in assay [5] (setting [7]); 99% (active) in assay [5] (setting [8]); 94.8% (active) in assay [5] (at 50.0 µM); 98% (active) in assay [6] (setting [7]); 99% (active) in assay [6] (setting [8]); 97% (active) in assay [6] (at 50.0 µM).

Consider `NCCOB1c2ccccc2Cc2ccccc21`, for which the growth inhibition in assay [1] (setting [7]) is 2%; in assay [1] (setting [8]), 98% (active); in assay [1] (at 50.0 µM), 45.6%; in assay [2] (setting [7]), 6%; in assay [2] (setting [8]), 99% (active); in assay [2] (at 50.0 µM), 98.7% (active). The growth inhibition in assay [3] (setting [7]) is -3%; in assay [3] (setting [8]) it was 99% (active); in assay [3] (at 50.0 µM) it was -3.8%; in assay [4] (setting [7]), -2%; in assay [4] (setting [8]), 99% (active); in assay [4] (at 50.0 µM), 99% (active). Further, the growth inhibition in assay [5] (setting [7]) was 1%; in assay [5] (setting [8]), 98% (active); in assay [5] (at 50.0 µM), 99.1% (active); in assay [6] (setting [7]) it was 0%; in assay [6] (setting [8]), 99% (active); in assay [6] (at 50.0 µM), 99% (active).

Take `COc1ccc2ccc(/C=C/[N+](=O)[O-])cc2c1OC`: the growth inhibition was 48% in assay [1] (setting [7]); 98% (active) in assay [1] (setting [8]); 55.1% in assay [1] (at 50.0 µM); 40% in assay [2] (setting [7]); 99% (active) in assay [2] (setting [8]); 88.2% (active) in assay [2] (at 50.0 µM). The growth inhibition in assay [3] (setting [7]) was 53%; in assay [3] (setting [8]), 99% (active); in assay [3] (at 50.0 µM), 34.8%; in assay [4] (setting [7]), 41%; in assay [4] (setting [8]) it was 99% (active); in assay [4] (at 50.0 µM), 37.9%. Also, the growth inhibition in assay [5] (setting [7]) is 67%; in assay [5] (setting [8]), 99% (active); in assay [5] (at 50.0 µM), 85.3% (active); in assay [6] (setting [7]), 37%; in assay [6] (setting [8]) it was 98% (active); in assay [6] (at 50.0 µM), 67.6%.

`COc1ccc(CCN2C(=O)C(=O)N(C3CCCCC3)C2=O)cc1OC`: the growth inhibition was -1% in assay [1] (setting [7]); 2% in assay [1] (setting [8]); 75.4% (active) in assay [1] (at 50.0 µM); -1% in assay [2] (setting [7]); 0% in assay [2] (setting [8]); 11.9% in assay [2] (at 50.0 µM). For the same compound, the growth inhibition in assay [3] (setting [7]) was -3%; in assay [3] (setting [8]), -3%; in assay [3] (at 50.0 µM) it was 26.9%; in assay [4] (setting [7]) it was -2%; in assay [4] (setting [8]) it was 0%; in assay [4] (at 50.0 µM), 12.8%. For the same compound, the growth inhibition in assay [5] (setting [7]) is -2%; in assay [5] (setting [8]), -5%; in assay [5] (at 50.0 µM), 34.1%; in assay [6] (setting [7]) it was -6%; in assay [6] (setting [8]), -8%; in assay [6] (at 50.0 µM), 38.4%.

In the case of `Cc1cc(CN(Cc2ccccc2)Cc2nc3ccccc3[nH]2)c(O)c(CN(Cc2nc3ccccc3[nH]2)Cc2nc3ccccc3[nH]2)c1`, the growth inhibition in assay [1] (setting [7]) was 7%; in assay [1] (setting [8]), 44%; in assay [1] (at 50.0 µM), 73% (active); in assay [2] (setting [7]), -3%; in assay [2] (setting [8]) it was 24%; in assay [2] (at 50.0 µM) it was 72.5% (active). In addition, the growth inhibition is 1% in assay [3] (setting [7]); 70% (active) in assay [3] (setting [8]); 94.3% (active) in assay [3] (at 50.0 µM); -5% in assay [4] (setting [7]); 59% in assay [4] (setting [8]); 67.3% in assay [4] (at 50.0 µM). Also, the growth inhibition in assay [5] (setting [7]) was 3%; in assay [5] (setting [8]), 66%; in assay [5] (at 50.0 µM) it was 27.9%; in assay [6] (setting [7]), 2%; in assay [6] (setting [8]) it was 79% (active); in assay [6] (at 50.0 µM), 93.3% (active).
